Data on ten molecules can be found in the supplement of paper PMC6279402.

Where a name gives a salt, the structure may show the parent alone. ± gives the standard deviation of the averaged measurements.

The test has as its system A549. Briefly: relative viability (normalised to negative control = 1, bortezomib = 0) (fraction); higher = less cytotoxic. To be noted: inflammatory serum-free RHB-A with cytokines + LPS, 5 d + 24 h CellTiter-Blue. On the procedure: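 A549 KRAS-mutant NSCLC cells, pre-treated 5 µM GSK126 or vehicle (DMSO), were seeded at 250 cells/well in 384-well plates in serum-free RHB-A medium with inflammatory cytokines/LPS and treated with Selleck kinase inhibitor and NCI oncology compounds at 30 or 300 nM in triplicate, refreshed at 48 h. Viability was read by CellTiter-Blue after 5 d plus 24 h and normalised per plate with cellHTS2 (mean of bortezomib positive control = 0, mean of negative control = 1).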

[1] abbreviates: compound 30 nM, GSK126 pretreatment: 5 uM GSK126.
Where [2] appears, read: compound 30 nM, GSK126 pretreatment: none (vehicle).
Setting [3] is: compound 300 nM, GSK126 pretreatment: 5 uM GSK126.
[4] abbreviates: compound 300 nM, GSK126 pretreatment: none (vehicle).

Take `Oc1ccc(-c2nc(-c3ccc(F)cc3)c(-c3ccncc3)[nH]2)cc1`: the relative viability runs as follows: under setting [1], 1.08 ± 0.13; under setting [2], 0.954 ± 0.13; under setting [3], 1.36 ± 0.066; under setting [4], 1.17 ± 0.19.

`CCC1=C[C@@H]2CN(C1)Cc1c([nH]c3ccccc13)[C@@](C(=O)OC)(c1cc3c(cc1OC)N(C)[C@H]1[C@@](O)(C(=O)OC)[C@H](OC(C)=O)[C@]4(CC)C=CCN5CC[C@]31[C@@H]54)C2` [Vinorelbine tartrate]: the relative viability is, setting by setting: under setting [1], 0.403 ± 0.049; under setting [2], 0.444 ± 0.021; under setting [3], 0.376 ± 0.056; under setting [4], 0.307 ± 0.025.

In the case of `CC(=O)O[C@@]12CO[C@@H]1C[C@H](O)[C@@]1(C)C(=O)[C@H](O)C3=C(C)[C@@H](OC(=O)[C@H](O)[C@@H](NC(=O)OC(C)(C)C)c4ccccc4)C[C@@](O)([C@@H](OC(=O)c4ccccc4)[C@H]21)C3(C)C` [Docetaxel], the relative viability by setting is: under setting [1], 0.491 ± 0.058; under setting [2], 0.349 ± 0.015; under setting [3], 0.583 ± 0.053; under setting [4], 0.429 ± 0.011.

In the case of `COc1cc2c(N3CCN(C(=O)Nc4ccc(OC(C)C)cc4)CC3)ncnc2cc1OCCCN1CCCCC1` [Tandutinib (MLN518)], the relative viability reads like this: under setting [1], 0.74 ± 0.03; under setting [2], 0.735 ± 0.071; under setting [3], 0.829 ± 0.075; under setting [4], 0.862 ± 0.1.

On to `Cn1cnc(-c2cc3nccc(Oc4ccc(NC(=S)NC(=O)Cc5ccccc5)cc4F)c3s2)c1`, for which the relative viability was 0.819 ± 0.071 under setting [1], 0.832 ± 0.051 under setting [2], 0.838 ± 0.093 under setting [3] and 0.945 ± 0.065 under setting [4].

With `C[C@@H]1CN(CC(=O)Nc2ccc3c(c2)Cc2cccc(-c4cc(=O)cc(N5CCOCC5)o4)c2S3)C[C@H](C)O1`, the relative viability under setting [1] amounted to 0.816 ± 0.029, the relative viability under setting [2] came out at 0.857 ± 0.089, the relative viability under setting [3] was 0.907 ± 0.043 and the relative viability under setting [4] amounted to 0.943 ± 0.024.

Turning to `Cc1cc(Nc2cc(N3CCN(C)CC3)nc(Sc3ccc(NC(=O)C4CC4)cc3)n2)n[nH]1`, the relative viability was 0.766 ± 0.087 under setting [1], 0.717 ± 0.062 under setting [2], 0.584 ± 0.067 under setting [3] and 0.459 ± 0.052 under setting [4].

Consider `CC(C)n1nc(-c2cc3cc(O)ccc3[nH]2)c2c(N)ncnc21`, for which the relative viability under setting [1] amounted to 0.686 ± 0.035, the relative viability under setting [2] came out at 0.751 ± 0.032, the relative viability under setting [3] stood at 0.37 ± 0.014 and the relative viability under setting [4] was 0.431 ± 0.043.

For `c1cncc(CN2CCC(n3ncc4c(N5CCOCC5)nc(-c5ccc6[nH]ccc6c5)nc43)CC2)c1`, the relative viability is, setting by setting: under setting [1], 0.861 ± 0.099; under setting [2], 0.896 ± 0.11; under setting [3], 0.73 ± 0.14; under setting [4], 0.761 ± 0.073.

As for `CC[C@@H]1C(=O)N(C)c2cnc(Nc3ccc(C(=O)NC4CCN(C)CC4)cc3OC)nc2N1C1CCCC1`, the relative viability is 0.451 ± 0.03 under setting [1], 0.362 ± 0.021 under setting [2], 0.212 ± 0.04 under setting [3] and 0.215 ± 0.02 under setting [4].
